Assay results published in PubChem BioAssay AID2810 (NMMLSC, 2010).
In all, about 1,200 compounds went through this assay and about 65 (5%) were called active.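 The calls were made as follows: active = at either tested dose, response and 90th-percentile vesicle-stain brightness of CD8 cells under set limits and under 9% cells vesicle-bound; inactive = the rest.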 This excerpt belongs to a sample that is enriched for actives.

Test: modulators of CD8 T cell-vesicle binding, confirmation, cherry-picked primary hits, two concentrations (AID 2810);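 also: lower values mean blocking of vesicle binding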;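 as to percent response (vesicle binding): ratio of mean FL2 vesicle stain of CD8+ cells to that row's control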
Conditions: 2C CD8+ T cell-vesicle binding, flow cytometry; for double positive events: CD8+/vesicle+ events
[1] = at 15.4 µM, stronger effect = lower value

For `Cc1ccc(NC(=O)C2CCCO2)cc1[N+](=O)[O-]` (stereo not given), the double positive events (at 7.7 µM) was 25.5%, the double positive events [1] was 9.4% and the percent response (vesicle binding) [1] was 161% (inactive). For the same molecule, the percent response (vesicle binding) (response, at 7.7 µM) was 161%.
With `CCN1CCN(c2ccc(NC(=O)c3cc4ccccc4cc3OC)cc2C)CC1` the double positive events (at 7.7 µM) was 21.2%, the double positive events [1] was 1.8% and the percent response (vesicle binding) [1] was 55.9% (active). It also gave a percent response (vesicle binding) (response, at 7.7 µM) of 373%.
For `CCOC(=O)C1CCN(C(=O)c2ccc(NC(=O)C3CCCO3)cc2)CC1` (stereo not given), the double positive events (at 7.7 µM) was 27.3%, the double positive events [1] was 1.9% and the percent response (vesicle binding) [1] was 21.8% (active).
With `COc1ccc(C(=O)C(C)OC(=O)c2sc(C)nc2C)cc1` (stereo not given) the double positive events (at 7.7 µM) was 12.6%, the double positive events [1] was 13.7% and the percent response (vesicle binding) [1] was 349% (inactive). For the same molecule, the percent response (vesicle binding) (response, at 7.7 µM) was 113%.
In the case of `CCOC(=O)C1CCN(C(=O)CN2C(=O)c3ccccc3S2(=O)=O)CC1`, the double positive events (at 7.7 µM) is reported as 13%, the double positive events [1] is reported as 23% and the percent response (vesicle binding) [1] is reported as 203% (inactive). The percent response (vesicle binding) (response, at 7.7 µM) was 166%.
For `O=C(NCc1ccncc1)C(=O)NCC(c1ccco1)N1CCN(c2ccccc2F)CC1` (stereo not given), the double positive events (at 7.7 µM) was 28.7%, the double positive events [1] was 13.3% and the percent response (vesicle binding) [1] was 251% (inactive). It also gave a percent response (vesicle binding) (response, at 7.7 µM) of 276%.
With `CCCc1nnc(NC(=O)c2ccc(S(=O)(=O)N(C)c3ccccc3OC)cc2)s1` the double positive events (at 7.7 µM) was 14.9%, the double positive events [1] was 6% and the percent response (vesicle binding) [1] was 35.7% (active). It also gave a percent response (vesicle binding) (response, at 7.7 µM) of 216%.
In the case of `CCc1c(C)nc(SCC(=O)Nc2nc(-c3ccc(OC)cc3)cs2)[nH]c1=O`, the double positive events (at 7.7 µM) is reported as 33.4%, the double positive events [1] is reported as 10.4% and the percent response (vesicle binding) [1] is reported as 192% (inactive). The percent response (vesicle binding) (response, at 7.7 µM) was 289%.
With `Cc1ccc(N(CC(O)CN2CCCC2)S(=O)(=O)c2ccc(C)cc2)cc1` (stereo not given) the double positive events (at 7.7 µM) was 24.2%, the double positive events [1] was 34.6% and the percent response (vesicle binding) [1] was 136% (inactive). For the same molecule, the percent response (vesicle binding) (response, at 7.7 µM) was 325%.
In the case of `CCCCNS(=O)(=O)c1ccc(OCC(=O)OC)cc1`, the double positive events (at 7.7 µM) is reported as 14.8%, the double positive events [1] is reported as 20% and the percent response (vesicle binding) [1] is reported as 106% (inactive). The percent response (vesicle binding) (response, at 7.7 µM) was 517%.
With `COc1ccccc1NS(=O)(=O)c1cc(NC(=O)CNC(=O)c2cc(C)cc(C)c2)ccc1C` the double positive events (at 7.7 µM) was 21%, the double positive events [1] was 0.9% and the percent response (vesicle binding) [1] was 39.6% (active). For the same molecule, the percent response (vesicle binding) (response, at 7.7 µM) was 218%.
For `CC(/C=C/c1ccc(C)o1)=C\C(=O)O`, the double positive events (at 7.7 µM) was 19.1%, the double positive events [1] was 19.8% and the percent response (vesicle binding) [1] was 196% (inactive). It also gave a percent response (vesicle binding) (response, at 7.7 µM) of 227%.
In the case of `NC(=O)C1CCN(c2nc(-c3cc4ccccc4o3)cs2)CC1`, the double positive events (at 7.7 µM) is reported as 28.4%, the double positive events [1] is reported as 8% and the percent response (vesicle binding) [1] is reported as 128% (inactive). The percent response (vesicle binding) (response, at 7.7 µM) was 459%.
For `COc1ccc(C(=O)O)cc1S(=O)(=O)Nc1cccc(C)c1`, the double positive events (at 7.7 µM) was 14.1%, the double positive events [1] was 17.7% and the percent response (vesicle binding) [1] was 296% (inactive). For the same molecule, the percent response (vesicle binding) (response, at 7.7 µM) was 181%.
With `O=C(/C=C/c1ccccc1)OCC(=O)c1ccc[nH]1` the double positive events (at 7.7 µM) was 14.3%, the double positive events [1] was 30.2% and the percent response (vesicle binding) [1] was 439% (inactive). For the same molecule, the percent response (vesicle binding) (response, at 7.7 µM) was 424%.
For `COc1ccc(NC(=O)COC(=O)c2cc(Cl)ccc2O)cc1S(=O)(=O)N1CCCCC1`, the double positive events (at 7.7 µM) was 27%, the double positive events [1] was 23.1% and the percent response (vesicle binding) [1] was 366% (inactive). For the same molecule, the percent response (vesicle binding) (response, at 7.7 µM) was 227%.
For `CCOC(=O)c1c(O)c2cc(Cl)ccc2n(CC)c1=O`, the double positive events (at 7.7 µM) was 10.9%, the double positive events [1] was 12% and the percent response (vesicle binding) [1] was 102% (inactive). It also gave a percent response (vesicle binding) (response, at 7.7 µM) of 127%.
With `Cc1noc(C)c1COc1ccc(C(=O)NCc2cccs2)cc1` the double positive events (at 7.7 µM) was 6.2%, the double positive events [1] was 22.1% and the percent response (vesicle binding) [1] was 165% (inactive). It also gave a percent response (vesicle binding) (response, at 7.7 µM) of 120%.
For `O=C(CN1C(=O)C2CCCN2C(=O)c2ccccc21)Nc1ccccc1-n1cccc1` (stereo not given), the double positive events (at 7.7 µM) was 5.8%, the double positive events [1] was 12.2% and the percent response (vesicle binding) [1] was 354% (inactive). It also gave a percent response (vesicle binding) (response, at 7.7 µM) of 425%.
